Data published in the OligoGym collection.

The sequences below were run against KIAA0564 (assay: pooled miR-30 sensor sort-seq; sequence = guide strand). Settings: shRNA.
Note: reference of the scale not given here.

Sequence | sensor-assay potency score (higher = more potent)
TAGTCTTTGCTTATTGTCCTTG | -0.514
TTGAATATAACAACTTAAGTTG | -0.73
TCTTTGTAGAACACCAGCCAGT | -0.952
TAGAACATCCAGCACAGTCAGG | -1.28
TTAACCTTTGCAATACAGCAAG | -0.99
TAAACATATATCTTTAACCATG | -1.59
TTGTGGAGGAGTAACATCTTTT | -1.09

The sequences below were run against KIAA0664 in the same assay as above. Settings: shRNA.

Sequence | sensor-assay potency score (higher = more potent)
TTTTCTTCTGCAGCACAGCGAA | -0.902
TTGCACTCGACCGAGGAGCAGA | -0.997
TTGACGTGCTTGACCACGGGGA | -0.0674
TTTCTTCTGCAGCACAGCGAAG | -1.66
AAGTTCTTCTTGAAGGTCGGGC | -0.0493
TTCTTCTTGAAGGTCGGGCTGA | -0.121
TTGCTCTCGTAGACTCGGGCGA | -0.673
TTGGAGACCAGCTCGTCGGCGG | -0.677
TTGAGCACGTCCTCCTCGGTGA | -0.45
TTGAAGGTCGGGCTGATCTGGT | -0.0579
TACGTCTTGAAGATGTGCTTGG | 0.188
TGCATCTTGGTCTCCTCGCTGG | -0.849

These sequences were tested against KIAA0930 in the same assay as above. Settings: shRNA.

Sequence | sensor-assay potency score (higher = more potent)
TCACCTGTAGACACTCGGCTGA | -0.216
TTGCTGTACTTGTAGAAGCCAA | -0.811
TAAGTGTGCATAGAGAAGGAAG | -1.42
ATAGAAAAGCATGTCGTCCTGC | 0.0437
TTCAGCTTCAGCCAGGACCCGA | -1.04
AAGTAGGTGGAGAACATCCAAG | -1.37
TTCTCCATGAAGTAGGTGGAGA | -1.12
TTTGTCACTAGCCACCAGCTCC | -0.835
TTATGGATGTGAATGTCCCCGC | -0.555
AAAAGCATGTCGTCCTGCCGGG | -0.426
TTCTTCATCTCAGCGATCCGGT | -0.0677
TTCTTGAGCGCCTCGTAGCGGA | -0.914

These sequences were tested against KIAA1217 in the same assay as above. Settings: shRNA.

Sequence | sensor-assay potency score (higher = more potent)
TACACTTTGAGGAGTGATCTGT | 0.221
TTTCCCATTATAGTGATCCAGA | -1.06
TTTGCTTGAACTTCCATTCTGT | 0.925
TTCTTCAATGAACAAGCTCTGC | -0.544
TTTCTCGATAGACACTGCCCTG | -1.06
TTCTCGATAGACACTGCCCTGT | -0.436
TTTTTGTCTCTCTTGCTCCACT | -0.52
TGAACTTCCATTCTGTGCCTTG | 0.302
TAGTGATCCAGATTTTGCCTTT | -0.121
